About 7,900 targets were measured; listed, in parts, are those with a hit and a random draw of the rest. About 0.6% of all pairs of compound and target were hits.
Tests used:
Assay in all cases: log2 fold change, soluble protein after heating vs DMSO (PISA); higher = thermal stabilisation; K562 cells, 10 uM, 30 min; active = over 0.2 and 3.5 SD of the protein, either way, in both replicates (recomputed)
[1] = compound: NC1(c2ccc(-c3nc4ccn5c(=O)[nH]nc5c4cc3-c3ccccc3)cc2)CCC1
Procedure, shortened: (§1)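 Values are thermal stability changes relative to control samples and are taken from duplicates. They are stated as log2 fold changes. Before quantification by TMTpro 16plex LC-MS/MS with equalised channel sums, K562 cells at 2×10^6 cells/mL were treated with 10 μM compound for 30 min, heated in aliquots for 3 min across 48°C-58°C, pooled, extracted in PBS with 0.5% NP-40 at 4°C, and centrifuged at 21,000xg for 90 min to give the soluble supernatant.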

[2] = compound: O=C(O)c1ccc2c(c1)nc(Nc1cccc(Cl)c1)c1ccncc12 [silmitasertib]
Procedure, shortened: as §1

[3] = compound: NCC(=O)Nc1ccc(-n2nc(C(F)(F)F)cc2-c2ccc3c(ccc4ccccc43)c2)cc1
Procedure, shortened: as §1

[4] = compound: O=C(CCCCCCNC(=O)c1cnc(N(c2ccccc2)c2ccccc2Cl)nc1)NO [citarinostat]
Procedure, shortened: as §1

[5] = compound: O=C1NC(=O)C(c2cnc3ccccn23)=C1c1cn2c3c(cc(F)cc13)CN(C(=O)N1CCCCC1)CC2
Procedure, shortened: as §1

[6] = compound: c1cc(OCCN2CCCCC2)cc(-c2n[nH]c3ccc(-c4nnc[nH]4)cc23)c1
Procedure, shortened: as §1

[7] = compound: c1cn2cc(-c3ccc4cn[nH]c4c3)nc(Nc3ccc(N4CCOCC4)cc3)c2n1 [entospletinib]
Procedure, shortened: as §1

[8] = compound: NC(=O)c1cnc(N[C@@H]2CCCC[C@@H]2N)nc1Nc1cccc(-n2nccn2)c1
Procedure, shortened: as §1

[9] = compound: O=C(CCCCCCC(=O)Nc1ccccc1)NO [vorinostat]
Procedure, shortened: as §1

[10] = compound: NC(=O)Nc1cc(-c2cccc(F)c2)sc1C(=O)N[C@H]1CCCNC1
Procedure, shortened: as §1

[11] = compound: Nc1ccccc1NC(=O)c1ccc(CNC(=O)OCc2cccnc2)cc1 [entinostat]
Procedure, shortened: as §1

Measured: log2 fold change

LIN52 (UniProt Q52LA3)
Chain of UniProt Q52LA3 (Q52LA3 whole entry, looked up): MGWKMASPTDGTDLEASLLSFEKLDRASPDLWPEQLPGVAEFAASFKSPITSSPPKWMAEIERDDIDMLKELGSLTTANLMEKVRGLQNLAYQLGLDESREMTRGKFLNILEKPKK
inactive: [1] 0.294 | [2] -0.045

ITPRID2 (UniProt P28290)
Chain of UniProt P28290 (P28290 whole entry, looked up): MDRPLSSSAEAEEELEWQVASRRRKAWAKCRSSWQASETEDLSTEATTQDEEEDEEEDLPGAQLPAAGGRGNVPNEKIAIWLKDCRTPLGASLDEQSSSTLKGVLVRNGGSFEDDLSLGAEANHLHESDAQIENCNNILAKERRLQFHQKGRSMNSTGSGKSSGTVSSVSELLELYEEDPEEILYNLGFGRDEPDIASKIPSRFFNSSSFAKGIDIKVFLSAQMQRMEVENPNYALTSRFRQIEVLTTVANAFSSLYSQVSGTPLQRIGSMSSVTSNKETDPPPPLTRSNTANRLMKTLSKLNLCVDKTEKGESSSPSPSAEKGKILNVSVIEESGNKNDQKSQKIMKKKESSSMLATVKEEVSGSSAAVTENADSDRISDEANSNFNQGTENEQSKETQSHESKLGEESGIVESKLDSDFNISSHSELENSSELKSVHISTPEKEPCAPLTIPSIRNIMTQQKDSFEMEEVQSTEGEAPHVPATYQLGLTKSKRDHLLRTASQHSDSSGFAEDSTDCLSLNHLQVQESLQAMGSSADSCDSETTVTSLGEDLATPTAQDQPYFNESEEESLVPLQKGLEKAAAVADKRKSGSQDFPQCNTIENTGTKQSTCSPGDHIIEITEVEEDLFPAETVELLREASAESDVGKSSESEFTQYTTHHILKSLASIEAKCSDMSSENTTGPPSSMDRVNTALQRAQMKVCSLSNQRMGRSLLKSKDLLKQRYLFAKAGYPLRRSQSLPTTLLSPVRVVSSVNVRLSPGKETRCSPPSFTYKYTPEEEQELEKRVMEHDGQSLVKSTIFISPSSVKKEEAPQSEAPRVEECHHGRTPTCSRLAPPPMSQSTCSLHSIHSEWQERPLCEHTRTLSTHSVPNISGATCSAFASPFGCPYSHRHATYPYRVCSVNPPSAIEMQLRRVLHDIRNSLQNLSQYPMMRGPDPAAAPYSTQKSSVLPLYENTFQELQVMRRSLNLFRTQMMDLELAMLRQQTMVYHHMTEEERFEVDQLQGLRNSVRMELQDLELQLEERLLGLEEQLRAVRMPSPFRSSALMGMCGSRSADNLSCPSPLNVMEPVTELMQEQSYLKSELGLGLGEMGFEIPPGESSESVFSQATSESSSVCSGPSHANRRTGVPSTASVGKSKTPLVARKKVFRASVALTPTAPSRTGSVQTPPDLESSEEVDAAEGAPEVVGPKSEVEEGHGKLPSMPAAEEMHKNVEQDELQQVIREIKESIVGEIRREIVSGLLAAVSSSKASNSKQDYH
inactive: [3] -0.059 | [4] -0.029 | [5] -0.208 | [6] 0.211 | [7] -0.017

MBLAC1 (UniProt A4D2B0)
Chain of UniProt A4D2B0 (A4D2B0 whole entry, looked up): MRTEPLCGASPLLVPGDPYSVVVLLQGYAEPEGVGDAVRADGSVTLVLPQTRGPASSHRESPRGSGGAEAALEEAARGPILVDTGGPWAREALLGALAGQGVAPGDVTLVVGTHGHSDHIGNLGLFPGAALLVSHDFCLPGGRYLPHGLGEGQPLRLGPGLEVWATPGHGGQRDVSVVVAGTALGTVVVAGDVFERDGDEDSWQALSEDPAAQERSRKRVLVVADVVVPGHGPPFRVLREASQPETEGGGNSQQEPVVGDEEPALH
inactive: [8] -0.031 | [1] -0.179 | [3] 0.242 | [9] -0.021 | [4] 0.01 | [2] -0.082 | [6] -0.067 | [7] 0.083

MAPRE3 isoform 2 (UniProt Q9UPY8)
inactive: [8] -0.033

LEPROT (UniProt O15243)
Chain of UniProt O15243 (O15243 whole entry, looked up): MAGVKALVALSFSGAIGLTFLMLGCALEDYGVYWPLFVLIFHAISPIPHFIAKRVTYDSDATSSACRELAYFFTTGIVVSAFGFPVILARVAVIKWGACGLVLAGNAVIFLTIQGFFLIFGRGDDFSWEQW
inactive: [8] -0.161 | [1] -0.088 | [9] -0.142 | [4] 0.125 | [2] 0.005 | [5] 0.261 | [6] -0.072 | [7] 0.029

MAML1 (UniProt Q92585)
Chain of UniProt Q92585 (Q92585 whole entry, looked up): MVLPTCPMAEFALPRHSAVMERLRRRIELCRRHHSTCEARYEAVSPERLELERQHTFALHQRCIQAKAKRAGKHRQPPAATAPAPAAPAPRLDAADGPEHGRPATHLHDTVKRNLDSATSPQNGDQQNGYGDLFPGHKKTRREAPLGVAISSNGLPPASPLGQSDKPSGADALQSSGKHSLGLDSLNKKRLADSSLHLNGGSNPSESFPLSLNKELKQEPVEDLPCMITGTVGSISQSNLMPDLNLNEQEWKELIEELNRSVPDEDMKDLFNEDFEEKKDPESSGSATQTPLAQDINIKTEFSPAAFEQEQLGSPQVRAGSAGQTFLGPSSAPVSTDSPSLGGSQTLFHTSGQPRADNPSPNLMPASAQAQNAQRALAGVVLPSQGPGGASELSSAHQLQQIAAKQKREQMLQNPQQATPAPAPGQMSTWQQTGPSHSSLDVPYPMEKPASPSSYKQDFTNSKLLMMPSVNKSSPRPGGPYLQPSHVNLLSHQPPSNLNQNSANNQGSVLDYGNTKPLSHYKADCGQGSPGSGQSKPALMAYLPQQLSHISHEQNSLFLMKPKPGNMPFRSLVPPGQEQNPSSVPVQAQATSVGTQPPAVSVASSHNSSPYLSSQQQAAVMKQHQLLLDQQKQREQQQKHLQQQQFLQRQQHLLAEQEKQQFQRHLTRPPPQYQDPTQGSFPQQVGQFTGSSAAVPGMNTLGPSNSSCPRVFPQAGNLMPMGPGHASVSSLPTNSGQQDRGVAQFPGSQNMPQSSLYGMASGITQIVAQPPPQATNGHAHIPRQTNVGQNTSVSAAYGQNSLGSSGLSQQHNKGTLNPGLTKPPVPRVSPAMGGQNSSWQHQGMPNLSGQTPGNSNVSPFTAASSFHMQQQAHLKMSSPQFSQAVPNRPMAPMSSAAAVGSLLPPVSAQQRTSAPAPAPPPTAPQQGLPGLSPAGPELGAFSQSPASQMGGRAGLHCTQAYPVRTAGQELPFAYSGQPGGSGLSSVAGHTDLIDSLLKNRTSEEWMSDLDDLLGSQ
inactive: [10] 0.08 | [3] 0.088 | [11] -0.104 | [5] 0.025

KCNK5 (UniProt O95279)
Chain of UniProt O95279 (O95279 whole entry, looked up): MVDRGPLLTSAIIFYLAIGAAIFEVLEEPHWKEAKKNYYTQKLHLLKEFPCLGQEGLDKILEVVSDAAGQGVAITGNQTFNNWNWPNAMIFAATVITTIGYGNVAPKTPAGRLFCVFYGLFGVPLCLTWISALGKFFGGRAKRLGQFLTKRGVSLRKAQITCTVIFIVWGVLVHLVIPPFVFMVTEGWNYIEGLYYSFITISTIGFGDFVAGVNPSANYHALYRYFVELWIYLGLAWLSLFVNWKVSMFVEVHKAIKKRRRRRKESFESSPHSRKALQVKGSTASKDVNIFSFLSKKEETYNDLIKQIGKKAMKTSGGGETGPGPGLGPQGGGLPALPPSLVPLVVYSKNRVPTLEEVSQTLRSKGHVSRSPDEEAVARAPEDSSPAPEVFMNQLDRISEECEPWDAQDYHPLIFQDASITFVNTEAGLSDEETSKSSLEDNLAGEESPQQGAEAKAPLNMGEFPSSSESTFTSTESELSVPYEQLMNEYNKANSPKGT
inactive: [10] -0.066 | [1] 0.16 | [11] 0.031 | [9] -0.102 | [4] 0.198 | [2] 0.093 | [5] 0.004 | [6] 0.005 | [7] 0.171

LRRCC1 (UniProt Q9C099)
inactive: [8] -0.041

ING5 (UniProt Q8WYH8)
Chain of UniProt Q8WYH8 (Q8WYH8 whole entry, looked up): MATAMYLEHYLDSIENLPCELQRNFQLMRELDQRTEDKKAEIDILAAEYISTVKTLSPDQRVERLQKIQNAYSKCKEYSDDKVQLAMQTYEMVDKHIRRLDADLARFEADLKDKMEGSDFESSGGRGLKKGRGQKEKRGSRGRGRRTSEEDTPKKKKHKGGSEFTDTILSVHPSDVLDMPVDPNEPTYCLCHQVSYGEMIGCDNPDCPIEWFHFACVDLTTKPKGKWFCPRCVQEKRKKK
inactive: [1] -0.042 | [4] 0.115 | [2] -0.013 | [6] -0.008 | [7] -0.058

IKZF1 isoform 2 (UniProt Q13422)
Chain of UniProt Q13422 (Q13422 whole entry, looked up): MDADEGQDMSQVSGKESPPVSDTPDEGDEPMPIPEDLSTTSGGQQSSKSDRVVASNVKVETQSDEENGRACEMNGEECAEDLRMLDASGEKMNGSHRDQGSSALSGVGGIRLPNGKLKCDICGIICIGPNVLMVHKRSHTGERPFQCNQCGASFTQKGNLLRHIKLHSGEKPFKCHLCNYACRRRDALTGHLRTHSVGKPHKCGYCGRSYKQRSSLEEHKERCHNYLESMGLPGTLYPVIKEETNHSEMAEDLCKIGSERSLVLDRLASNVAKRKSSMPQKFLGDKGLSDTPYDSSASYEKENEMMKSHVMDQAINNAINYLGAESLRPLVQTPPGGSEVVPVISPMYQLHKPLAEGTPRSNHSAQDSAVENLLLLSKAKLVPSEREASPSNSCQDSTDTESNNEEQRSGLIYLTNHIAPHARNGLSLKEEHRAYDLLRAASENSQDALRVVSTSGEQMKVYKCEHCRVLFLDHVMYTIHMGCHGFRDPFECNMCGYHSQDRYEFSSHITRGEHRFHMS
inactive: [10] 0.06 | [1] -0.109 | [3] 0.036 | [11] -0.006 | [2] 0.063

ILF3 (UniProt Q12906)
Chain of UniProt Q12906 (Q12906 whole entry, looked up): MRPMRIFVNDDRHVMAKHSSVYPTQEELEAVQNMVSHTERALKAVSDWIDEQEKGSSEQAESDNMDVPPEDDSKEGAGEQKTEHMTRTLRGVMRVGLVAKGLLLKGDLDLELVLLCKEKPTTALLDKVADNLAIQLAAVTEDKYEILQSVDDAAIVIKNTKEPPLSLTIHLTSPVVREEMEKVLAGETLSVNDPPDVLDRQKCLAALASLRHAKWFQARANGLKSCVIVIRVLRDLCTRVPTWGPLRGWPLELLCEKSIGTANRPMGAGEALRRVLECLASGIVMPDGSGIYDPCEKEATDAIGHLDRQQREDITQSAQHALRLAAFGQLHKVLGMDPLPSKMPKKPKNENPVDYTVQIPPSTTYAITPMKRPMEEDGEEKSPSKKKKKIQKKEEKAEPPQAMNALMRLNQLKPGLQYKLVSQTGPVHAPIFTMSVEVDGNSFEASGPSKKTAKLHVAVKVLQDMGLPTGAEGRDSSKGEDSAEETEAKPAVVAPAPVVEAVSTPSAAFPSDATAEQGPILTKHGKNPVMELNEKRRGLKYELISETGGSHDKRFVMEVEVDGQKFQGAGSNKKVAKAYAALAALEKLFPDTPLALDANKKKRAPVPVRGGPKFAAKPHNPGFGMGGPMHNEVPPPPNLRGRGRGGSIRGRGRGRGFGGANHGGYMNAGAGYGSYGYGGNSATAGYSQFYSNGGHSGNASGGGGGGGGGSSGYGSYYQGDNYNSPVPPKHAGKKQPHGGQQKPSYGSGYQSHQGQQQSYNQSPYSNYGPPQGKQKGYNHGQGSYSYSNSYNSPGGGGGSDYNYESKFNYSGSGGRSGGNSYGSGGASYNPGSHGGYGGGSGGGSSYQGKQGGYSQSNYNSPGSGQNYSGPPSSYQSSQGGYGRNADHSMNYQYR
inactive: [10] 0.013 | [1] 0.331 | [11] 0.058 | [4] -0.134 | [2] 0.181 | [5] 0.174 | [6] -0.218 | [7] -0.086

LRRFIP1 isoform 4 (UniProt Q32MZ4)
inactive: [8] 0.04 | [9] -0.062 | [5] -0.019
